Source: PubChem
Coupling enz – counter-screen for Giardia aldolase inhibitors: coupling enzyme system | coupling enzyme system counterscreen, AmpLite Red fluorescence | actives 0.67% (n = 290,000) | activity change, negative = inhibition, % at 58.2 µM, hits read low; in the data active = activity change below about -30%
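Compounds tested against the coupling enzymes alone at 57.5 uM final; readout was AmpLite Red fluorescence (525/598 nm) after 20 min at RT.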
Giardia kill – kills Giardia lamblia; Giardia lamblia trophozoite viability; activity change, % at 7.66 µM, hits read low; actives 0.15% (n = 340,000); in the data active = activity change below about -80%; inconclusive = between about -30% and that limit;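 also: parasites exposed to compound for two days anaerobically before the ATP read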
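Trophozoites 100 cells/well + cpd; 48 hrs, 37 deg C, anaerobic. ATPLite 1-Step added, 15-30 min RT, luminescence read (ATP-based viability).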
PI4K2A inh – blocks human PI4K2A kinase activity; actives 0.13% (n = 420,000); purified PI4K2A, ADP-Glo luminescence, 1 h; stronger effect = lower value; activity change, negative = inhibition, % at 76.9 µM; in the data active = activity change below about -50%; inconclusive = mostly about -30% to -49%;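 also: -100% = wells without enzyme as full effect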
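In this quantitative HTS, ADP production by PI4K2A was quantified luminescently after 1 h at ambient temperature; 100 microM adenosine served as plate-quality control.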
GALK inh – inhibitors of human galactokinase; Purified GALK, Kinase-Glo residual ATP luminescence; Potency, µM (series often up to 57.5 µM), for inactives: at the highest dose activity change, negative = inhibition, hits mostly inhibitors; P51570; actives 0.007% (n = 270,000); AID 1868; also: potency is read from the fitted curve at half-maximal effect
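Quantitative HTS: GALK 5 nM, ATP 35 uM, galactose 100 uM, 1 h room temperature, then luciferase-based ATP detection.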
TrxR1 inh – rat TrxR1 inhibition; O89049; recombinant rTrxR1, NADPH fluorescence consumption, selenite substrate; Potency, µM (highest dose often 114 µM), for the others: top-dose activity change, negative = inhibition, most hits filed as inhibitors; actives 1% (n = 390,000); AID 588453; also: potency is read from the fitted curve at half-maximal effect; nearly all actives have a fitted effect of over 65% in size
Target sequence (O89049 whole entry, looked up): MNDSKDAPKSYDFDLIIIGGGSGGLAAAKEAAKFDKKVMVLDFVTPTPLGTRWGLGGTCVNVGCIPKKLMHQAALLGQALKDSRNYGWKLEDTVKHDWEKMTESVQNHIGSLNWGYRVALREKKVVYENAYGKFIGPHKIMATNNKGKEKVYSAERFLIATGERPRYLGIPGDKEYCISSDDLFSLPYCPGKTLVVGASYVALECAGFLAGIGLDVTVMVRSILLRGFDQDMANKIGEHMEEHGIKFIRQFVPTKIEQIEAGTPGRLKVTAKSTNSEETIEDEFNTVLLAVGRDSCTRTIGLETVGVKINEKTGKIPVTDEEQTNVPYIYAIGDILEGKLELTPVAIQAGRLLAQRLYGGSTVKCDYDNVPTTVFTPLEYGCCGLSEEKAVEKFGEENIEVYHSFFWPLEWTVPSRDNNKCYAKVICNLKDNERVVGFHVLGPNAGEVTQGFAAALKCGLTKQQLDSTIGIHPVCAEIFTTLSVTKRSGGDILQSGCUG
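Rat TrxR1 (90 nM in the dispensed reagent) was pre-reduced with 400 uM NADPH for 5 min at room temperature, then incubated with compound for 15 min. After 400 uM selenite was added, NADPH fluorescence (Ex 340/Em 450 nm) was followed for 8 min.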
TrxR1 substrate – substrates of rat thioredoxin reductase 1; O89049; Potency, µM (top dose mostly 114 µM), for inactives: top-dose activity change, negative = substrate turnover; purified TrxR1 substrate turnover, NADPH consumption readout; actives 0.01% (n = 390,000); AID 588456; also: potency is read from the fitted curve at half-maximal effect; nearly all actives have a fitted effect of over 50% in size
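Rat TrxR1, dispensed at 90 nM, was prereduced with 400 uM NADPH (final) for 5 min at ~22 deg C, then incubated with compound 15 min before 400 uM selenite. A first-read NADPH fluorescence drop versus no-compound background flagged substrates.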
The depositor's hits bear a star; ? = inconclusive; . = no result shown; ! = a repeat was not active; [ ] = dose if it differs, or a comment. An excerpt weighted towards active compounds, which were near 1.5% of everything screened. Unless noted, calls follow the shape of the dose curve; as a rule, active = well fitted curve in the direction sought with a large enough effect; inconclusive = small, poorly fitted or top-dose-only effect, or another doubt; inactive = no such curve, though single readings can be large; an effect the other way counts as inactive or inconclusive. Unless noted, % is scaled to controls: 0 for no effect and ±100 for the full control effect.

SMILES	Coupling enz	Giardia kill	PI4K2A inh	GALK inh	TrxR1 inh	TrxR1 substrate
O=C(CN1C(=O)CCc2cc(S(=O)(=O)N3CCOCC3)ccc21)NCc1ccccc1Cl	.	.	-3	.	15%[57.1 µM]	7%[57.1 µM]
CCCN(CCC(=O)Nc1cc(OC)cc(OC)c1)CC1CC1	-36*	-7	-5	8%	0%[57.1 µM]	10%[57.1 µM]
CC(C)OCCCNC(=S)Nc1ccc(S(N)(=O)=O)cc1	-65*	5	-3	2%	-4%	-9%[11.4 µM]
CCNC(=S)Nc1cc(OC)c(NC(=O)c2ccco2)cc1OC	0	1	1	5%	-15%	-5%
COc1ccc(C2NC(=O)NC(C)=C2C(=O)Nc2cc(C)cc(C)c2)c(OC)c1 (centres undefined)	.	.	2	.	9%	4%
COc1ccc(/C=N/NC(=O)c2cccc([N+](=O)[O-])c2)cc1OC	0	15	4	2%	9%	-3%
O=C1C=CC(=O)N1c1ccc(OC(F)F)cc1	3	-2	14	.	1.1µM*	8%
O=[N+]([O-])c1nn(-c2ccc3c(c2)OCCO3)n(O)c1=NCCC1=CCCCC1	-2	-93*	1	-1%	1%[57.1 µM]	-8%
COc1ccc(C2C(C#N)=C(N)N(c3cccnc3)C3=C2C(=O)CC(C)(C)C3)cc1OC (centres undefined)	1	2	2	.	18µM*	-5%
O=C(Nc1cc(F)ccc1F)c1cnn2c1NC(=C1CC1)C=C2C(F)F	.	.	.	.	17%	3%
CC(=O)Nc1ccc(N=Cc2c(O)ccc3ccccc23)cc1	-11	-29	0	-2%	13%	1%
COC(=O)C[C@H]1c2ccccc2C2=C(C[C@@H](C)[C@H]3C(=O)NC(=O)[C@@H]23)N1C(=O)OC	1	.	.	.	.	.
COc1ccc(C2=NO[C@@H]3C(=O)N(c4ccc5c(c4)OCCO5)C(=O)[C@H]23)cc1OC	-7	-11	1	-1%	-16%	-5%
Nc1ccc(N2CCN(c3ccc(F)cc3)CC2)cc1	0	7	-1	0%	4%[57.1 µM]	-3%[57.1 µM]
CN1CCC(N(Cc2cccs2)c2ccccc2)CC1	.	.	-2	.	.	.
Fc1ccc(NC(=S)Nc2cccc3ccccc23)cc1F	-2	4	4	6%	-18%	29%
C[N+](C)(C)c1ccc(/C=N/Nc2nc(Cl)c(C#N)c(Cl)c2Cl)cc1	-1	21	-4	1%	71µM*	-13%
CN(CCC#N)C(=O)COC(=O)c1c2c(nc3ccccc13)/C(=C/c1ccco1)CC2	-9	9	-53*	0%	5.6µM*	-3%
Nc1ccc2c(c1)OCCOCCOCCOCCOCCO2	-49*	11	-15	-2%	18%	5%
Cc1ccc(S(=O)(=O)NC(=O)O[C@@H]2C(=O)c3cc(Br)ccc3O[C@H]2c2ccc3c(c2)OCO3)cc1	0	.	.	.	.	.
CCOc1ccccc1CNC(=O)c1cc2c(=O)n(Cc3ccccc3)ccc2nc1C	.	.	0	.	7%[57.1 µM]	12%[57.1 µM]
COc1ccc(/C=N/NC(=O)c2nn(-c3ccccc3)c(=O)c3c(N)scc23)cc1	-59*	7	-65*	-3%	-18%	-11%
O=C(C=C1SCCS1)/C=C/c1ccco1	0	-22	-12	0%	40µM*	-9%
COc1ccc(-c2cc(C(=O)Nc3ccc(Cl)cc3Cl)c3ccccc3n2)cc1OC	3	-1	2	1%	-15%	22%
COc1ccc(/C=N/Nc2cc(C)nc(-n3nc(C)cc3C)n2)cc1	-2	6	-3	.	-20%	-19%
SMILES	Coupling enz	Giardia kill	PI4K2A inh	GALK inh	TrxR1 inh	TrxR1 substrate
CCN(C(=O)COC(=O)/C=C/c1ccc(C)o1)c1c(N)n(Cc2ccccc2)c(=O)[nH]c1=O	.	-3	4	.	40µM*	-5%
O=C(OCn1ncc(Cl)c(Cl)c1=O)c1ccccc1Cl	1	-3	6	-13%	8.9µM*	-6%
c1ccc(-c2onc(-c3ccco3)c2-c2ccc3[nH]ccc3c2)cc1	-9	7	0	.	28µM*!	12%[57.1 µM]
CCOc1ccc(C(c2c(C)[nH]n(-c3ccccc3)c2=O)c2c(C)[nH]n(-c3ccccc3)c2=O)cc1OC	.	.	-58*	.	-23%	-7%
C/C=C1\COC(C(=O)NC)(C(F)(F)F)C=C1C=C1CCCCC1 (centres undefined)	-1	6	.	.	1.4µM*	0%
Cc1cccc(C)c1OCCn1c(C2CC(=O)N(Cc3ccc(F)cc3)C2)nc2ccccc21 (centres undefined)	.	.	-4	.	8%	-9%
Cc1ccc(C(=O)N(Cc2ccc(N(C)C)cc2)CC2CCCO2)cc1 (centres undefined)	.	.	-4	.	10%	1%
COC(=O)c1ccc(/C=C/c2nc3ccccc3c(=O)[nH]2)cc1	1	-16	1	-1%	-6%	-14%
COc1ccc(C(C#N)N2N=C(C)CC2(C)C)cc1OC (centres undefined)	2	-15	-6	1%	40µM*	0%
CCCCCCCCCOC(=O)CNc1nc(C#N)nc(NCC(=O)OCCCCCCCCC)n1	.	-1	.	.	35%	1%
Cc1cc(C(=O)CS(=O)(=O)c2ccc(Cl)cc2)cc(C)c1O	-1	-13	-2	0%	45µM*	-1%
O=[N+]([O-])c1ccccc1S(=O)(=O)Oc1ccc(/C=N/n2cnnc2)cc1	-1	-81*	-16	-1%	?	3%
CC(=O)OCCCNc1cc(Sc2ccc(C)cc2)c2nonc2c1[N+](=O)[O-]	-3	-5	3	0%	11µM*	-6%
O=c1oc2c(O)c(O)cc3c(=O)oc4c(O)c(O)cc1c4c23	-79*!	11	-23	.	5%	4%
Brc1ccc(C=C2C=c3ccccc3=C2)cc1	.	.	.	.	35µM*	-3%
CCOC(=O)c1sc(N)c(C(N)=O)c1C	-33*	36	7	10%	-4%[57.1 µM]	3%[57.1 µM]
CCOC(=O)CNCCC(=O)c1ccc(Br)cc1	1	-3	22	.	0.28µM*	-3%
CC(C)(C)OC(=O)N1CCC(N[C@@H](Cc2c[nH]c3ccccc23)C(=O)NCCc2c[nH]c3ccccc23)(C(=O)NC2CCCCC2)CC1	.	.	-6	.	.	.
Cc1cc(O)c(C(C)C)cc1N=Cc1ccccc1O	-51*	-4	-6	-2%	-21%	-9%
Cc1nc(NCc2ccccc2)c2nc(-c3ccccc3)n(CC(C)(C)CN(C)C)c2n1	0	.	.	.	.	.
